Screens from PubChem BioAssay.
HPGD block: blocks human HPGD enzyme activity | hit rate 4.3% among 150,000 | Potency, µM, hits mostly inhibitors | purified HPGD, NADH fluorescence kinetic, PGE2 substrate | P15428 | AID 894; active = well fitted inhibition curve with a large enough effect, not every such curve was filed as active; inconclusive = small, poorly fitted or top-dose-only effect, or another doubt; inactive = no such curve, though single readings can be large or run the other way
Target sequence (P15428 whole entry, looked up): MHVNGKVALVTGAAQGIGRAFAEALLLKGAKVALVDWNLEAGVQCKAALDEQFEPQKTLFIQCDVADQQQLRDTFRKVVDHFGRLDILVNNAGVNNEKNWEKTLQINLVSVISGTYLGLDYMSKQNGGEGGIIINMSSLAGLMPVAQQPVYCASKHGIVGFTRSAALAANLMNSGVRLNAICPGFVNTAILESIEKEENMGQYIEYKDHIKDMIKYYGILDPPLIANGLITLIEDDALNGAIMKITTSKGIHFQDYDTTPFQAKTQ
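20 nM HPGD preincubated 15 min at room temperature with compound in 50 mM Tris-HCl pH 8, 0.01% Tween 20. Started with 1 mM NAD+ and 30 uM prostaglandin E2; NADH fluorescence (360/450 nm) read 5 times over 30-s intervals, last minus first.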
ALDH1A1 block: ALDH1A1 (human) enzyme inhibition | P00352 | Potency, µM (series often up to 75.3 µM), usual class: inhibitors | hit rate 7.3% among 220,000 | Purified ALDH1A1, NADH fluorescence, propionaldehyde substrate; active = well fitted inhibition curve with a large enough effect, not every such curve was filed as active; inconclusive = small, poorly fitted or top-dose-only effect, or another doubt; inactive = no such curve, though single readings can be large or run the other way
PNC inhibitor: inhibitors of perinucleolar compartment assembly. activity change (PNC), negative = inhibition, % at 10 µM. PC3M PTB-GFP, PNC prevalence imaging, 16 h; stronger effect = lower value. hit rate 3.1% among 140,000;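 active = readout at or below -70, meaning at least 70% loss of cells showing the perinucleolar compartment, a nuclear body marking cancer cells; inconclusive = readout between -30 and a set limit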
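Read-out is percentage of cells bearing a perinucleolar compartment, from automated 20x imaging of fixed, Hoechst-stained PC3M PTB-GFP cells. Cells were seeded 4 h, then exposed 16 h to compound (23 nl of library stock) in duplicate plates.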
IMPase inh: membrane-permeable compound that blocks inositol monophosphatase; AID 901; P97697; 120,000 tested, under 10 active; CHO-M1 cells, IP1 accumulation, HTRF TR-FRET ratio; inhibition (IP1 accumulation), % at 46.1 µM; active = well fitted curve in the direction sought with a large enough effect in the signal ratio, not every such curve was filed as active; inconclusive = small, poorly fitted or top-dose-only effect, or a change in a side signal; inactive = no such curve, though single readings can be large or run the other way; the % refers to the signal ratio;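 also: cells stimulated with carbachol in lithium chloride buffer; higher means more IMPase inhibition seen as more IP1 and lower FRET ratio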
Target sequence (P97697 whole entry, looked up): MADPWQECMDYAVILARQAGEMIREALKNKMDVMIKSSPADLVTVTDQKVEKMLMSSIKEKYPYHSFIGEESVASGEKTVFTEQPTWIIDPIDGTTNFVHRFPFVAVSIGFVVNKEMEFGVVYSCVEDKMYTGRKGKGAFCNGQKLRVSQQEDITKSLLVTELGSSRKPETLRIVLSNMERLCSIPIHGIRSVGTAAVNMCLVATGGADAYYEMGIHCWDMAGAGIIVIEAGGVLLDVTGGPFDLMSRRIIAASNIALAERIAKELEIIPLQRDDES
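Measured: the HTRF emission ratio (665/620 nm) plus the 620 nm donor channel, each fitted to the Hill equation to give AC50. Cells were CHO-M1 given compounds up to 46 uM and a 30 min carbachol stimulation at 37C.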
NPSR antagonist: antagonists of human neuropeptide S receptor cAMP signaling | Q6W5P4 | CHO-NPSR cells, cAMP TR-FRET, antagonist mode | Potency, µM (doses to about 38.3 µM), hits mostly inhibitors | hit rate 1% among 220,000; also: nearly all actives have a fitted effect of over 50% in size
IMPase Li cell: IMPase inhibition in cells with lithium potentiation | CHO-M1 cells, IP1 TR-FRET (IP-One), carbachol + lithium | Potency, µM (titrated, usually from 59.4 µM), most hits filed as inhibitors | hit rate 0.35% among 210,000 | AID 1457;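 also: IP1 builds up when IMPase is blocked and the TR-FRET signal falls; nearly all actives have a fitted effect of over 50% in size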
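Steps: plate 2000 CHO-M1 cells per well and culture 16–30 h; add compound and lithium; incubate 30 min, 37C; add d2-IP1 tracer and Eu cryptate anti-IP1 antibody in lysis buffer; read after 10 min at room temperature.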
Large screens that a line does not name were inactive. Hits are enriched below; roughly 11% of the tested compounds scored in any of these assays. Unless noted, calls follow the shape of the dose curve; as a rule, active = well fitted curve in the direction sought with a large enough effect; inconclusive = small, poorly fitted or top-dose-only effect, or another doubt; inactive = no such curve, though single readings can be large; an effect the other way counts as inactive or inconclusive.

O=C1N=C(N2CCOCC2)S/C1=C1\C(=O)N(Cc2ccccc2)c2ccc(Br)cc21	ALDH1A1 block inconclusive
Cc1ccc(OCC(=O)c2cc(C)n(CC(F)(F)F)c2C)c([N+](=O)[O-])n1	ALDH1A1 block 20µM (no result: HPGD block, PNC inhibitor, IMPase inh)
Cc1cc(C(=O)COC(=O)c2ccc[nH]c2=O)c(C)n1-c1ccc(Br)cc1	PNC inhibitor inconclusive (no result: IMPase inh)
COc1cc(NC(=O)c2cccs2)c(C(=O)OCC(=O)c2cc(C)n(-c3ccccc3)c2C)cc1OC	HPGD block inconclusive (no result: IMPase inh)
Cc1cc2cc(CNC(=O)NC3CCCCC3)ccc2n1C	HPGD block 28µM, NPSR antagonist inconclusive, IMPase Li cell inconclusive
COc1ccc(CN2C(=O)CSC2c2ccncc2)cc1 (configuration not stated)	none (no result: HPGD block, PNC inhibitor, IMPase inh, IMPase Li cell)
COc1ccc(N2C(=O)CCC(C(=O)NCc3ccccn3)C2c2ccc(F)cc2)cc1 (configuration not stated)	none
O=C(NC(NNc1ccc([N+](=O)[O-])cc1)(C(F)(F)F)C(F)(F)F)c1ccc(F)cc1	HPGD block 32µM, ALDH1A1 block inconclusive (no result: IMPase inh)
CCN(C(=O)Cn1c(=O)n2nc(CCn3nc(C)cc3C)nc2c2ccccc21)c1cccc(C)c1	ALDH1A1 block inconclusive
COc1ccc(-n2c(SCC(=O)N3CCCCC3C)nnc2-c2cccnc2)cc1 (configuration not stated)	HPGD block 20µM, ALDH1A1 block 10µM
CCN(Cc1ccccc1)c1ccc(/C=N/NS(=O)(=O)c2ccc(C)c([N+](=O)[O-])c2)cc1	HPGD block inconclusive, ALDH1A1 block 3.16µM, PNC inhibitor inconclusive
O=C(Nc1ccc(N2CCCCC2)c(Cl)c1)c1ncn[nH]1	HPGD block 12.6µM, PNC inhibitor inconclusive
CCN(CC)C(=O)CSc1nc2c(sc(=S)n2-c2ccccc2)c(=O)[nH]1	ALDH1A1 block inconclusive (no result: HPGD block, PNC inhibitor, IMPase inh)
COc1ccc(/C=C/C(=O)NCCc2ccc(S(N)(=O)=O)cc2)cc1	ALDH1A1 block 10µM, PNC inhibitor inconclusive (no result: IMPase inh)
Cc1ccc(-c2noc(COc3ccc4c(c3)OCO4)n2)cc1	none
CN1CCN(C(=O)/C(=C/c2ccccc2)c2ccccc2)CC1	HPGD block 12.6µM
COC(=O)c1c(-c2ccc(C)cc2)csc1NC(=S)NC(=O)c1cc(OC)cc(OC)c1	ALDH1A1 block 20µM
COC(=O)C(C(=O)OC)C(C[N+](=O)[O-])c1ccc(OC)cc1 (configuration not stated)	none
COc1ccc(C(=O)N2CCN(C(=O)c3cc(OC)c(OC)c(OC)c3)CC2)cc1	ALDH1A1 block 14µM
O=C(CN1CCNCC1)Nc1ccc(Oc2ccccc2)cc1	none
CC(C)C(=O)NC(=S)/C=C1/N(C)c2ccccc2C1(C)C	ALDH1A1 block 8.9µM (no result: HPGD block, PNC inhibitor, IMPase inh)
Cc1ccc(C2CC2C(=O)NNC(=S)Nc2cccc(Cl)c2)cc1 (configuration not stated)	ALDH1A1 block 7.08µM, PNC inhibitor inconclusive
COc1ccc(N=C2NC(=O)/C(=C/c3ccco3)S2)cc1	none (no result: HPGD block, ALDH1A1 block, PNC inhibitor, IMPase inh, IMPase Li cell)
Cc1ccc(C(=O)N/N=C\c2ccc[nH]2)cn1	none
N#Cc1c(-c2ccco2)nc(SCC(=O)Nc2ccc(S(N)(=O)=O)cc2)[nH]c1=O	none
O=C(CCCN1C(=O)/C(=C/c2ccccc2Cl)SC1=S)Nc1ccccn1	HPGD block 16µM
O=C(CCCN1C(=O)/C(=C/c2cccs2)SC1=S)Nc1ccccn1	none (no result: HPGD block, PNC inhibitor, IMPase inh)
FC(F)(F)c1nc(=S)c2ccccc2[nH]1	ALDH1A1 block 8.9µM, NPSR antagonist inconclusive, IMPase Li cell 3.2µM (no result: HPGD block, PNC inhibitor, IMPase inh)
Cc1cccc(NC(=S)N(Cc2cccs2)Cc2cc3cc(C)cc(C)c3[nH]c2=O)c1	none
Cc1ccsc1C(=O)NC(C)c1ccc2c(c1)OCO2 (configuration not stated)	PNC inhibitor -118.9
O=C(CSc1nc2cc(Cl)ccc2s1)c1ccco1	HPGD block 22µM, ALDH1A1 block inconclusive
O=C(CSC(=S)N1CCOCC1)Nc1nccs1	none (no result: HPGD block, ALDH1A1 block, PNC inhibitor, IMPase inh, IMPase Li cell)
O=C1NN(c2ccccc2)C(=O)/C1=C/c1ccc(Sc2cccc3ccccc23)o1	HPGD block 18µM, NPSR antagonist inconclusive
CNc1cc(-c2ccccc2C)ncn1	none (no result: HPGD block, PNC inhibitor, IMPase inh, NPSR antagonist)
O=C(Nc1ccc(Cl)cn1)c1ccc(COc2ccccc2Br)o1	none (no result: HPGD block, PNC inhibitor, IMPase inh)
C(=C\c1ccccc1)/C=N/Nc1nncc(-c2ccccc2)n1	none
CCC(C)(C(=O)NC1CCCC1)N(Cc1cccs1)C(C)=O (configuration not stated)	PNC inhibitor -100
